Assay results published in PubChem BioAssay (NCI).
Compounds without any hit were thinned out: in the full panel of roughly 83,000, 20% have a hit.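 Cell lines were cultured in 96-well plates, exposed to a single compound concentration, and assessed for percent growth 48 hours later.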 The source made the active and inactive calls. Rule for the calls: active = growth percent below 10; inactive = the rest.

System: MCF7 breast
Assay: NCI-60 one-dose screen, 48 h (100 = growth as untreated, 0 = no growth, -100 = all killed)
Settings: 10 µM unless noted

SMILES	growth
COc1ccc2[nH]c(=O)cc(-n3ncc(C(=O)/C=C/c4cc(OC)c(OC)c(OC)c4)c3C)c2c1	1.39% (active)
COc1ccccc1NC(=O)c1ccc(NC(=O)CCl)s1	-35% (active)
Cc1ccc(C(C)C)cc1Oc1cccc(-c2c(-c3ccc(C(F)(F)F)cc3)ncn2C2CCNCC2)n1	-85.3% (active)
O=C(c1ccc(O)cc1)C1[C@H](c2ccc(Cl)cc2)[C@@H](c2ccccc2)NC12C(=O)Nc1ccccc12 (some centres undefined)	-6.29% (active)
COc1c(B(O)O)cccc1-c1nc2ccc3cn[nH]c3c2c2c1CCCC2	60.5% (inactive)
COc1ccc(S(=O)(=O)Nc2ccc(-c3ccc4c(c3)NC(=O)/C4=C\c3ccc[nH]3)cc2)cc1OC	-39% (active)
Cc1ccc2c(c1)nc(-c1ccccc1)n2CC(=O)N=Nc1c(O)[nH]c2ccc(Cl)cc12	-64% (active)
Cc1nn(-c2ccccc2)c2nc(C)n(CC(=O)N/N=C/c3ccccc3O)c(=O)c12	7.8% (active)
Cc1cc(C)c2[nH]c(=O)c(C(c3nnnn3Cc3ccc4c(c3)OCO4)N3CCN(C)CC3)cc2c1 (centres undefined)	101% (inactive)
FC(F)(F)CN1CCN(CCn2c(C(F)(F)F)cc3c(Cl)ncnc32)CC1	25.3% (inactive)
O=C1NC(=NC23CC4CC(CC(C4)C2)C3)N/C1=C\c1ccc2ncccc2c1	-11.4% (active)
COc1cc2cc(C(=O)N3C[C@@H](CCl)c4c3cc(OC(=O)N(CCC(=O)N3CCN(C)CC3)C3CCCCC3)c3ccccc43)[nH]c2c(OC)c1OC	-59.6% (active)
O=C(Cn1c(-c2ccccc2)nc2ccccc21)N=Nc1c(O)[nH]c2ccc(Cl)cc12	9.49% (active)
Cn1cc(-c2cc(N)n3nc(-c4c[nH]c5ccc(Cl)cc45)cc3n2)c2cccnc21	-81.2% (active)
COc1ccc(NC(=O)N/N=C/c2c[nH]c3ccccc23)cc1	16.8% (inactive)
C[C@H]1[C@@H](CC(=O)N[C@@H](Cc2coc3ccccc23)B(O)O)O[C@@H]2OC3(C)CC[C@H]4[C@H](C)CC[C@@H]1[C@@]24O3	24.4% (inactive)
CCCCCCCCc1cccc(CC(=O)Nc2ccc(C)cc2C(=O)O)c1	36.7% [25 µM] (inactive)

SMILES	growth
CC(C)(C)C(=O)c1c2c(c3ccc4c5ccccc5ccc4n13)C(=O)c1ccccc1C2=O	75% (inactive)
CN(C)CCCc1ccc(Nc2cnn(C)c(=O)c2Cl)cc1	80.8% (inactive)
N#Cc1cc(-c2ccnc(Nc3ccc(N4CCN(C5COC5)CC4)cc3)n2)ccc1N1CCCC1	85.8% (inactive)
O=C(c1ccc(Cl)cc1)C1[C@H](c2ccccc2Cl)[C@@H](c2ccccc2)NC12C(=O)Nc1ccc(Br)cc12 (some centres undefined)	-48.7% (active)
C=CCSc1nnc(-c2ccc(-c3nc4ccccc4[nH]3)cc2)o1	72.6% (inactive)
CCCN(CCC)S(=O)(=O)c1ccc(C(=O)O)cc1.CCCN(CCC)S(=O)(=O)c1ccc(C(=O)O)cc1.[Cl][Pt+2][Cl].[NH2-].[NH2-]	8.34% (active)
O=C(Cc1c(-c2cccc([N+](=O)[O-])c2)n(-c2ncnc3c2c(-c2ccccc2)c(-c2ccccc2)n3Cc2ccccc2)[nH]c1=O)c1ccc(Cl)c(Cl)c1	24.7% (inactive)
Cn1cc(-c2cc(N)n3nc(-c4c[nH]c5ccccc45)cc3n2)c2ccccc21	-77.3% (active)
Clc1ccc(-c2nc3ccc(-c4nnc(SCc5ccccc5)o4)cc3[nH]2)cc1	8.62% (active)
N#CC1=C(c2ccco2)Nc2c(c(-c3ccccc3)nn2-c2ccccc2)C12C(=O)Nc1ccc(Cl)cc12 (centres undefined)	21.3% (inactive)
Cc1ccc(/C=C/C(=O)c2ccc(S(=O)(=O)NCCNc3nc(N(C)C)nc(N4CCOCC4)n3)cc2)cc1	7.32% (active)
Cc1nc2sccn2c1-c1nnc(SCc2ccccc2)o1	74.2% (inactive)
Cc1nc2sccn2c1-c1nnc(SCC(C)C)o1	37.5% (inactive)
CN(CCSSCCN1CCOCC1)C(=O)Oc1cc2c(c3ccccc13)[C@H](CCl)CN2C(=O)c1cc2cc(OCCCN3CCC3)ccc2[nH]1	-60.8% (active)
O=C1/C(=C/c2cnc(-c3ccccc3)s2)SC(=S)N1Cc1ccc2c(c1)OCO2	59.3% (inactive)
O=C(Cn1c(-c2ccccc2)nc2ccccc21)N=Nc1c(O)[nH]c2ccc(Br)cc12	-18.6% (active)
COc1ccc(N=Nc2c(N)nn3c(N)c(C#N)c(-c4ccc(C)cc4)nc23)cc1	12.5% (inactive)
